Counter-ions that a name gives are not always drawn.
Assays:
Details in all cases: compound concentration in added solution (µM; 5 µl added to 20 µl cells): 10; 18 h
[1] = test system: A431; assay: LBPA endosome anti-LBPA integrated intensity (sum per cell), Z-score; higher = more LBPA staining
How it was run: (§1)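 Each value is a Z-score normalised in AcuityXpress from per-cell integrated LBPA or filipin intensity, taken over the whole cell or within LBPA endosomes. Duplicate 384-well imaging plates held 5 µl of 10 µM compound solution, onto which 3,500 HeLa MZ or A431 cells in 20 µl were seeded per well. After 18 h the cells were fixed in 4% PFA, stained with 6C4 anti-LBPA antibody, filipin, propidium iodide and CellTracker green, imaged four times per well at 20× and segmented in MetaXpress.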

[2] = test system: HeLa MZ; assay: as above
How it was run: as §1

[3] = test system: A431; assay: whole-cell filipin (free cholesterol) integrated intensity, Z-score; higher = more cholesterol staining
How it was run: as §1

[4] = test system: HeLa MZ; assay: as above
How it was run: as §1

[5] = test system: A431; assay: filipin (cholesterol) integrated intensity within LBPA endosomes, Z-score; higher = more cholesterol in LBPA endosomes
How it was run: as §1

[6] = test system: HeLa MZ; assay: as above
How it was run: as §1

| Structure (SMILES) | LBPA endosome anti-LBPA integrated intensity (z-score) [1] | LBPA endosome anti-LBPA integrated intensity (z-score) [2] | whole-cell filipin (z-score) [3] | whole-cell filipin (z-score) [4] | filipin (z-score) [5] | filipin (z-score) [6] |
| --- | --- | --- | --- | --- | --- | --- |
| CCc1cc(C(N)=S)ccn1 [Ethionamide] | -0.517 | -0.148 | -0.588 | 0.221 | -0.493 | -0.459 |
| C=CCOC(Cn1ccnc1)c1ccc(Cl)cc1Cl (configuration not stated) [Enilconazole] | -0.206 | -0.741 | 0.571 | 0.192 | -0.128 | -0.352 |
| Nc1ncnc2c1ncn2C1OC(COP(=O)(O)O)C(O)C1O (configuration not stated) [Adenosine 5'-monophosphate monohydrate] | -0.591 | 0.12 | -0.666 | 0.0121 | -0.493 | -0.612 |
| CCN(CC)CCCC(C)Nc1ccnc2cc(Cl)ccc12 (configuration not stated) [Chloroquine diphosphate] | 3.38 | 2.38 | 0.0406 | 0.105 | 0.896 | 1.26 |
| OC(c1cc(C(F)(F)F)nc2c(C(F)(F)F)cccc12)C1CCCCN1 (configuration not stated) [Mefloquine hydrochloride] | 2 | -0.429 | 0.872 | -0.477 | 1.56 | 1.56 |
| CC(=O)OCC(=O)[C@@]12N=C(C)O[C@@H]1C[C@H]1[C@@H]3CCC4=CC(=O)C=C[C@]4(C)[C@H]3[C@@H](O)C[C@@]12C [Deflazacort] | -0.192 | 0.385 | 0.137 | 0.444 | -0.208 | -0.207 |
| O=C(O)Cc1sc(-c2ccccc2)nc1-c1ccc(Cl)cc1 [Fentiazac] | -0.661 | -1.44 | -0.809 | -0.504 | -0.591 | -0.756 |
| COc1ccc2cc([C@@H](C)C(=O)O)ccc2c1 [(R) -Naproxen sodium salt] | -0.646 | -1.68 | -0.677 | -0.633 | -0.535 | -0.58 |
| NC(=O)c1cccnc1 [Nicotinamide] | -0.398 | -0.64 | -0.512 | -0.013 | -0.419 | -0.499 |
| O=C(CCCN1CCC(O)(c2ccc(Cl)cc2)CC1)c1ccc(F)cc1 [Haloperidol] | 2.66 | 2.75 | 1.61 | 0.834 | 2.42 | 2.21 |
| CCOC(=O)n1ccn(C)c1=S [Carbimazole] | -0.395 | 0.106 | -0.405 | -0.308 | -0.513 | -0.531 |
| CCN1CCC[C@H]1CNC(=O)c1c(O)c(Cl)cc(Cl)c1OC [Raclopride] | -0.484 | -0.235 | -0.93 | -0.588 | -0.489 | -0.47 |
| CC(C)Cc1ccc([C@H](C)C(=O)O)cc1 [S-(+)-ibuprofen] | -0.498 | -0.256 | -0.555 | -0.301 | -0.443 | -0.51 |
| CC(C)(C)NC[C@H](O)COc1nsnc1N1CCOCC1 [Timolol maleate salt] | -0.399 | -0.336 | -0.605 | -0.359 | -0.435 | -0.395 |
| CC(=O)OCC(=O)[C@@]1(O)[C@H](C)C[C@H]2[C@@H]3CCC4=CC(=O)C=C[C@]4(C)[C@@]3(F)[C@@H](O)C[C@@]21C [Dexamethasone acetate] | -0.279 | -0.245 | -0.619 | -0.504 | -0.34 | -0.593 |
| CCCCCCC[N+](CC)(CC)CCCCc1ccc(Cl)cc1 [Clofilium tosylate] | -0.496 | -0.791 | -0.98 | -1.56 | -0.614 | -0.77 |
| CN1CCN(CC(=O)N2c3ccccc3C(=O)Nc3cccnc32)CC1 [Pirenzepine dihydrochloride] | -0.619 | -0.294 | -1.05 | -0.725 | -0.555 | -0.529 |
| Clc1cc(Cl)c(OCC#CI)cc1Cl [Haloprogin] | -0.472 | -1.16 | -0.945 | -0.949 | -0.529 | -0.714 |
| COc1ccc2[nH]cc(CCNC(C)=O)c2c1 [Melatonin] | -0.518 | 0.193 | -0.621 | -0.435 | -0.528 | -0.543 |
| COc1ccccc1N1CCN(CC(O)COc2cccc3ccccc23)CC1 (configuration not stated) [Naftopidil dihydrochloride] | 0.776 | 1.7 | 0.857 | 0.537 | 0.575 | 0.742 |
| CN1CCCC(n2nc(Cc3ccc(Cl)cc3)c3ccccc3c2=O)CC1 (configuration not stated) [Azelastine HCl] | 3.18 | 2.26 | 1.79 | 0.915 | 2.29 | 3.01 |
| CN1CCN(C(c2ccccc2)c2ccc(Cl)cc2)CC1 (configuration not stated) [Chlorcyclizine hydrochloride] | 1.56 | 0.74 | 1.78 | -0.254 | 1.24 | 0.687 |
| Cn1cnc([N+](=O)[O-])c1Sc1ncnc2[nH]cnc12 [Azathioprine] | -0.583 | -0.922 | -0.805 | -1.15 | -0.521 | -0.677 |
| CCCc1nc2c(C)cc(-c3nc4ccccc4n3C)cc2n1Cc1ccc(-c2ccccc2C(=O)O)cc1 [Telmisartan] | -0.132 | 0.924 | 0.0869 | 0.281 | -0.34 | -0.264 |

| Structure (SMILES) | LBPA endosome anti-LBPA integrated intensity (z-score) [1] | LBPA endosome anti-LBPA integrated intensity (z-score) [2] | whole-cell filipin (z-score) [3] | whole-cell filipin (z-score) [4] | filipin (z-score) [5] | filipin (z-score) [6] |
| --- | --- | --- | --- | --- | --- | --- |
| CN1CCc2cccc3c2[C@H]1Cc1ccc(O)c(O)c1-3 [R(-) Apomorphine hydrochloride hemihydrate] | 2.19 | 0.867 | -0.55 | -1.57 | 0.31 | -0.107 |
| NS(=O)(=O)c1cc(C2(O)NC(=O)c3ccccc32)ccc1Cl (configuration not stated) [Chlorthalidone] | -0.286 | -0.349 | -0.587 | -0.924 | -0.516 | -0.608 |
| O=C1c2ccccc2C(=O)C1c1ccccc1 [Phenindione] | -0.457 | 0.398 | -0.346 | -0.343 | -0.498 | -0.468 |
| C[C@@H]1C[C@H]2[C@@H]3C[C@H](F)C4=CC(=O)C=C[C@]4(C)[C@@]3(F)[C@@H](O)C[C@]2(C)[C@@]1(O)C(=O)CO [Flumethasone] | -0.341 | -0.862 | -0.0225 | 0.117 | -0.194 | -0.317 |
| CN(C)[C@@H]1C(O)=C(C(N)=O)C(=O)[C@@]2(O)C(O)=C3C(=O)c4c(O)cccc4[C@@](C)(O)[C@H]3C[C@@H]12 [Tetracycline hydrochloride] | -0.508 | 0.0873 | -0.872 | -0.867 | -0.521 | -0.698 |
| C[C@@H]1C[C@H]2[C@@H]3C[C@H](F)C4=CC(=O)C=C[C@]4(C)[C@@]3(Cl)[C@@H](O)C[C@]2(C)[C@H]1C(=O)COC(=O)C(C)(C)C [Clocortolone pivalate] | -0.276 | -1.1 | -0.183 | -0.473 | -0.253 | -0.536 |
| CO[C@H]1C[C@H](O[C@H]2[C@H](C)[C@@H](O[C@@H]3O[C@H](C)C[C@H](N(C)C)[C@H]3OC(C)=O)[C@@H](C)C[C@@]3(CO3)C(=O)[C@H](C)[C@@H](OC(C)=O)[C@@H](C)[C@@H](C)OC(=O)[C@@H]2C)O[C@@H](C)[C@@H]1OC(C)=O [Troleandomycin] | -0.105 | 0.938 | -0.701 | -0.492 | -0.249 | -0.17 |
| CN1[C@@H]2CC[C@H]1C[C@@H](OC(=O)C(O)c1ccccc1)C2 (mixture of isomers) [Homatropine hydrobromide (R,S)] | -0.625 | -0.216 | -0.825 | -0.838 | -0.591 | -0.57 |
| O=C(O)CCC(=O)c1ccc(-c2ccccc2)cc1 [Fenbufen] | -0.493 | 0.243 | -0.496 | -0.311 | -0.512 | -0.583 |
| CC(C)NCC(O)c1ccc(O)c(O)c1 (single isomer, unassigned; (-)) [(-)-Isoproterenol hydrochloride] | -0.173 | -0.052 | 0.672 | -0.415 | -0.458 | -0.467 |
| Cc1cnc(C(=O)O)c[n+]1[O-] [Acipimox] | -0.468 | -0.426 | -0.532 | -0.464 | -0.503 | -0.519 |
| N/C(=N\C(=O)c1nc(Cl)c(N)nc1N)NCc1ccccc1 [Benzamil hydrochloride] | 0.224 | 1.13 | 0.167 | 0.672 | -0.0522 | 0.566 |
| Cn1c(=O)c2[nH]cnc2n(C)c1=O [Aminophylline] | -0.25 | 0.505 | -0.204 | 0.324 | -0.281 | -0.178 |
| C[C@]12CC[C@@H]3c4ccc(OS(=O)(=O)O)cc4CC[C@H]3[C@@H]1CCC2=O [Estropipate] | -0.486 | -0.706 | -0.265 | -0.499 | -0.418 | -0.5 |
| Cc1cc(=O)oc2cc(O)ccc12 [Hymecromone] | -0.504 | -0.0954 | -0.674 | -0.684 | -0.459 | -0.528 |
| CC(C)(C)NC[C@H](O)COc1ccccc1C1CCCC1 [Penbutolol sulfate] | 1.31 | 0.815 | 1.46 | 0.313 | 1.3 | 0.914 |
| Cc1c(Cl)cccc1Nc1ncccc1C(=O)O [Clonixin Lysinate] | -0.476 | -1.1 | -0.0028 | -0.353 | -0.486 | -0.62 |
| Cc1c(O)c(=O)n(-c2ccccc2)n1C [Antipyrine, 4-hydroxy] | -0.407 | -0.193 | -0.48 | 0.114 | -0.485 | -0.43 |
| CN1CCN(c2c(F)cc3c(=O)c(C(=O)O)cn4c3c2SCC4)CC1 [Rufloxacin] | -0.614 | -0.736 | 0.0183 | -0.289 | -0.534 | -0.17 |
| Cc1c(N)c(=O)n(-c2ccccc2)n1C [Ampyrone] | -0.478 | -0.409 | -0.998 | -1.26 | -0.379 | -0.625 |
| CN(C)CCC(c1ccc(Cl)cc1)c1ccccn1 (configuration not stated) [Chlorpheniramine maleate] | -0.653 | 0.363 | -0.45 | -0.192 | -0.443 | 0.105 |
| CCOC(=O)[C@H](CCc1ccccc1)N[C@H]1CCc2ccccc2N(CC(=O)O)C1=O [Benazepril HCl] | -0.544 | -0.517 | -0.676 | -0.703 | -0.597 | -0.712 |
| CC(C)(C)NC(=O)[C@@H]1C[C@@H]2CCCC[C@@H]2CN1C[C@@H](O)[C@H](Cc1ccccc1)NC(=O)[C@H](CC(N)=O)NC(=O)c1ccc2ccccc2n1 [Saquinavir mesylate] | 0.938 | 0.684 | 1.12 | 0.276 | 0.903 | 0.906 |
